# Measured values: PubChem BioAssay (Tox21)
# Results filed as inconclusive are left out. A call without a number means that no potency is given here. The source made the active and inactive calls. Calls come from the whole dose curve; as a rule, active = well fitted curve in the direction sought with a large enough effect in the repeat runs; inconclusive = weak or mixed curves; inactive = no such curve, though single readings can be large; an effect the other way counts as inactive or inconclusive.
# Assays:
# [1] = target: Cytochrome P450 2C19 (Homo sapiens) (UniProt P33261); experiment: Cytochrome P450 Family 2 Subfamily C Member 19 (CYP2C19) small molecule antagonists: luciferase reporter qHTS assay (AID 1671197); conditions: P450-Glo CYP2C19 enzyme, luciferin luminescence, 1 h; series mostly up to 115 µM; note: nearly all actives have a fitted effect of over 65% in size
# Sequence of Cytochrome P450 2C19 (Homo sapiens) (P33261 whole entry, looked up): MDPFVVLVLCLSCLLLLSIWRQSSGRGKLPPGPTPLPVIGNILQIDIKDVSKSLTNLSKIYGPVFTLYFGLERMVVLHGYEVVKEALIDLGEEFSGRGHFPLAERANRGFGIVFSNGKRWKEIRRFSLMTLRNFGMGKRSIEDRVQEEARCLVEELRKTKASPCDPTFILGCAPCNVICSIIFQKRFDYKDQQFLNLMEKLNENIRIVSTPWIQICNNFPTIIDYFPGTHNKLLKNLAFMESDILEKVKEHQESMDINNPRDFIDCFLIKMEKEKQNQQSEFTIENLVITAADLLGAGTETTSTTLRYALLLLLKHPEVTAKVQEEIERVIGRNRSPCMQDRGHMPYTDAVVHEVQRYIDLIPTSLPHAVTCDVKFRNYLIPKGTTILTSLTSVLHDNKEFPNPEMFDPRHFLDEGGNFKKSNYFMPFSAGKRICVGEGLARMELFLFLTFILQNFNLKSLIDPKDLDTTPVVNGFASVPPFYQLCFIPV
# How it was run: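 Relative luminescence units recorded 20 min after the detection reagent stopped a 1 h, 37C CYP2C19 reaction on proluciferin substrate, which was started by NADPH regeneration following 10 min room-temperature compound preincubation; ketoconazole positive control.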
# [2] = target: Cytochrome P450 2C9 (Homo sapiens) (UniProt P11712); experiment: Cytochrome P450 Family 2 Subfamily C Member 9 (CYP2C9) small molecule antagonists: luciferase reporter qHTS assay (AID 1671198); conditions: P450-Glo CYP2C9 enzyme assay, luciferin luminescence; series mostly up to 115 µM; note: nearly all actives have a fitted effect of over 50% in size
# Sequence of Cytochrome P450 2C9 (Homo sapiens) (P11712 whole entry, looked up): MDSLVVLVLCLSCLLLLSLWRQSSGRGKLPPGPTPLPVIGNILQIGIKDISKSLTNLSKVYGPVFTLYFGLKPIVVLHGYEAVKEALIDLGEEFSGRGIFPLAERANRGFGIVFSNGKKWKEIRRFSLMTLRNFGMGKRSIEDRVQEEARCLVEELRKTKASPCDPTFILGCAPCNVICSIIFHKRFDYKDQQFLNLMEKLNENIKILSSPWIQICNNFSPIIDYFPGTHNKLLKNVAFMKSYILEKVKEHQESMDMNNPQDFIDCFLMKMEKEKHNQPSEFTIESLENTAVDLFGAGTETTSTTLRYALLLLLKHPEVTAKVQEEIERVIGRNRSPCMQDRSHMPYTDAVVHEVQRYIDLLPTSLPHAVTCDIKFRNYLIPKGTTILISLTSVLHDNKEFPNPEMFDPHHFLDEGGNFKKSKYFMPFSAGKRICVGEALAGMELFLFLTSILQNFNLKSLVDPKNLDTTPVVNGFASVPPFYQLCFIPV
# How it was run: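 Enzyme-substrate mix preincubated with compound 10 min at room temperature; reaction started with NADPH regeneration solution, 1 h 37C. Luminescent luciferin product read after 20 min detection reagent.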
# [3] = target: Cytochrome P450 3A4 (Homo sapiens) (UniProt P08684); experiment: Cytochrome P450 Family 3 Subfamily A Member 4 (CYP3A4) small molecule antagonists: luciferase reporter qHTS assay (AID 1671201); conditions: P450-Glo CYP3A4 enzyme, luciferin luminescence, 1 h; series mostly up to 115 µM; note: nearly all actives have a fitted effect of over 50% in size
# Sequence of Cytochrome P450 3A4 (Homo sapiens) (P08684 whole entry, looked up): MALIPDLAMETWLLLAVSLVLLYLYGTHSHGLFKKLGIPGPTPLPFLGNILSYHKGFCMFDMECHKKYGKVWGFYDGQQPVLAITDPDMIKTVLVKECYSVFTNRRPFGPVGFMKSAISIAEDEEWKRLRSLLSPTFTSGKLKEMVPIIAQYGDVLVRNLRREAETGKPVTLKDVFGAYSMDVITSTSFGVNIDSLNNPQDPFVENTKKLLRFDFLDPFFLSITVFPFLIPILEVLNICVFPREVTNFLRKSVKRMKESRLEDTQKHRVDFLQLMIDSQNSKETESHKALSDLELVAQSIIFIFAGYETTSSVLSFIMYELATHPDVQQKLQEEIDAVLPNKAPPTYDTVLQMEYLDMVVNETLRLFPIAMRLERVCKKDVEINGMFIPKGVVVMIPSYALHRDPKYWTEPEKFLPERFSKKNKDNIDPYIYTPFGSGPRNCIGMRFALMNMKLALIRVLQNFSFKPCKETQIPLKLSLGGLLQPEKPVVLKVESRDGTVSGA
# How it was run: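 Compounds in DMSO were pin-transferred onto CYP3A4 enzyme-substrate mix and held 10 min at room temperature. NADPH regenerating solution started the reaction for 1 h; luciferin detection reagent stopped it, and luminescence was read after 20 min.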
# [4] = target: Cytochrome P450 1A2 (Homo sapiens) (UniProt P05177); experiment: Cytochrome P450 Family 1 Subfamily A Member 2 (CYP1A2) small molecule antagonists: luciferase reporter qHTS assay (AID 1671199); conditions: P450-Glo CYP1A2 enzyme, luciferin luminescence, 1 h; series mostly up to 53 µM; note: nearly all actives have a fitted effect of over 50% in size
# Sequence of Cytochrome P450 1A2 (Homo sapiens) (P05177 whole entry, looked up): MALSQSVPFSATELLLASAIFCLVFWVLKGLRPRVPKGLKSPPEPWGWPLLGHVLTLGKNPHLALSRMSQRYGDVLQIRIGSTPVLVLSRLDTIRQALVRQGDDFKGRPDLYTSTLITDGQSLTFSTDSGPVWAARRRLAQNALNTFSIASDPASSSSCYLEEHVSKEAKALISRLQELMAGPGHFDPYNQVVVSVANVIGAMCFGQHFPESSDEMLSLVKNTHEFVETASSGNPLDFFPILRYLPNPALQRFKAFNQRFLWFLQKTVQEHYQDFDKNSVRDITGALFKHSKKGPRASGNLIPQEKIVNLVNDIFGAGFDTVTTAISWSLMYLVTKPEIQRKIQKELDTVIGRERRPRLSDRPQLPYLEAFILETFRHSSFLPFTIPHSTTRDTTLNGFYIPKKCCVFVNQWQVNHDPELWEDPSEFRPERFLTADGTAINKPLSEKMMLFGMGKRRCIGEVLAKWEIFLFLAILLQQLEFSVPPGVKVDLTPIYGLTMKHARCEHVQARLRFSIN
# How it was run: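 Enzymatic CYP1A2 assay, human, luminescent: 10 min compound–enzyme–substrate preincubation, 1 h NADPH-dependent turnover, 20 min detection step, room temperature throughout. Reduced light indicates lower CYP1A2 activity.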
# [5] = target: Voltage-gated inwardly rectifying potassium channel KCNH2 (Homo sapiens) (UniProt Q12809); experiment: Human Ether-a-go-go-Related Gene (hERG) channel small molecule antagonists: fluorescence cell-based qHTS assay (AID 1671200); conditions: hERG-U2OS cells, FluxOR thallium flux fluorescence; series mostly up to 76.8 µM; note: nearly all actives have a fitted effect of over 50% in size
# Sequence of Voltage-gated inwardly rectifying potassium channel KCNH2 (Homo sapiens) (Q12809 whole entry, looked up): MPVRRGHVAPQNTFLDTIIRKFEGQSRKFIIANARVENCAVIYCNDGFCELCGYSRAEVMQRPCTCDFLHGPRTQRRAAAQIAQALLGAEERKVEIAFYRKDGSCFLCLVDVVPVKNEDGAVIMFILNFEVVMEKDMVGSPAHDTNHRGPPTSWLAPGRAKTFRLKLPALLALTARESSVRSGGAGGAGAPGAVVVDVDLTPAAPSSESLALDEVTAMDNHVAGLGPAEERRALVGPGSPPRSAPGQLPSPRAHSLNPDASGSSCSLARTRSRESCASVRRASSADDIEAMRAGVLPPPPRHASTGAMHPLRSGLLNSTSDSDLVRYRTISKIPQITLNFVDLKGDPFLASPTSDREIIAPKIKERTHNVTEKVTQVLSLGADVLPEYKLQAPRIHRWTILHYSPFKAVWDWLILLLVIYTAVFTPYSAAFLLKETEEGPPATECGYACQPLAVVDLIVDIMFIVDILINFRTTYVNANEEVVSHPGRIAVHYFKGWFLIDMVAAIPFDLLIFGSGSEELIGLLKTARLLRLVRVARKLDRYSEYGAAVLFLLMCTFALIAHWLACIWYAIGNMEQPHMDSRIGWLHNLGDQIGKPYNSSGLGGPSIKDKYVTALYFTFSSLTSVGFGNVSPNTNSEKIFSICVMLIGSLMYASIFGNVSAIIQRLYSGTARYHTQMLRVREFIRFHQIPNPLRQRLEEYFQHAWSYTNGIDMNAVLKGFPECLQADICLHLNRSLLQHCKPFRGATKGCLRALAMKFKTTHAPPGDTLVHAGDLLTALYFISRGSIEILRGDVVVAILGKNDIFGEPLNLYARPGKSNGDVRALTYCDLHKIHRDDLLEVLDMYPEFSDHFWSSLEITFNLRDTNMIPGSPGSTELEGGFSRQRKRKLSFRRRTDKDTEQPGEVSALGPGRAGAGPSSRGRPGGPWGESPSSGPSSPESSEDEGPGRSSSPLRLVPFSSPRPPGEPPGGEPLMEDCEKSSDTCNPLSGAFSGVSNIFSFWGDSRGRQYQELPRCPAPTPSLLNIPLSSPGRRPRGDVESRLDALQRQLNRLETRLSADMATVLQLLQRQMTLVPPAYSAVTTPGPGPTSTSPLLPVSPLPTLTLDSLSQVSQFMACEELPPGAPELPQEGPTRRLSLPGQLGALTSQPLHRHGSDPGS
# How it was run: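 Channel function was assessed by thallium flux. Cells seeded the previous day and kept at 37 C took up FluxOR II dye over 1 h in the dark at room temperature, then sat another 10 min before stimulation.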
# Potency is the fitted concentration of half-maximal effect.
Compound,Potency [1],Potency [2],Potency [3],Potency [4],Potency [5]
CCOC(=O)N1CCC(n2c(=O)[nH]c3cc(Cl)ccc32)CC1,9.77 µM (active),9.77 µM (active),inactive,–,–
CCOCCn1c(C2CCN(CCc3ccc(C(C)(C)C(=O)O)cc3)CC2)nc2ccccc21,inactive,inactive,inactive,–,–
CN1CCN(CCCN2c3ccccc3Sc3ccc(S(=O)(=O)N(C)C)cc32)CC1,inactive,–,–,inactive,5.35 µM (active)
CCC(C)=O,inactive,inactive,inactive,–,inactive
O=c1[nH]c2ccc(S(=O)CCN3CCC(Cc4ccc(F)cc4)CC3)cc2o1 (configuration not stated),56.4 µM (active),–,–,inactive,4.36 µM (active)
CCC1(C)CC(=O)NC1=O (configuration not stated),inactive,–,inactive,inactive,inactive
CO[C@@]12[C@H](COC(N)=O)C3=C(C(=O)C(C)=C(N)C3=O)N1C[C@@H]1N[C@@H]12,inactive,–,–,30.9 µM (active),inactive
Cc1ccccc1N1C(=O)c2cc(S(N)(=O)=O)c(Cl)cc2NC1C (configuration not stated),inactive,–,–,inactive,inactive
O=S1OCCO1,inactive,inactive,inactive,–,–
Cc1ccc(S(=O)(=O)NC2CCCCC2)cc1,6.28 µM (active),22.3 µM (active),17.7 µM (active),–,–
CCOc1cc(N)c(Cl)cc1C(=O)NCC1CN(Cc2ccc(F)cc2)CCO1 (configuration not stated),3.47 µM (active),–,–,1.55 µM (active),–
CN(C)CCOC1=Cc2ccccc2Sc2ccc(Cl)cc21,inactive,–,–,18.2 µM (active),–
CCCOC(=O)c1ccc(N)cc1,24.5 µM (active),–,–,6.45 µM (active),–
CCCCCCCCCCCCCCC[C@H](O)[C@@H](N)CO,inactive,–,inactive,inactive,inactive
